The text below walks through data of PubChem BioAssay AID1345085 (National Center for Advancing Translational Sciences (NCATS), 2018).

Results filed as inconclusive are left out. The source made the active and inactive calls. The call rests on the fitted dose curve; in most records, active means well fitted cell-killing curve with a large enough effect; inconclusive means small, poorly fitted or top-dose-only effect, or effect the other way; inactive means no such curve, though single readings can be large or run the other way.
On the % scale 0 is the no-effect control and ±100 the full control effect; potency means the concentration at half of the fitted maximal effect.

The assay concerns PA-1. As to the kind of experiment: Confirmatory qHTS for gynecologic anti-cancer compounds from libraries of approved drugs and bioactive compounds. Further: nearly all actives have a fitted effect of over 55% in size. As to conditions: gynecologic cancer cell panel viability, ATPlite luminescence, 48 h; series mostly up to 57.6 µM; activity change, negative = viability loss: at the top concentration. Put shortly: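 IC50 values derive from an ATPlite ATP-content luminescence assay following 48 h treatment at 37 C. Each compound ran as an 11-concentration, threefold series (57.5 uM to 0.977 nM); HEK 293T served as control line for selectivity index.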
(qHTS replaces the single test concentration by a dilution series.)
Take `Cc1ccc(C(=O)N(CCCN)C(c2nc3cc(Cl)ccc3c(=O)n2Cc2ccccc2)C(C)C)cc1` (stereo not drawn): the Potency was 0.0172 µM (active).

On to `COCCOc1ccc2c(c1)ncn2-c1ccc2cccc(N3CCC(N)CC3)c2n1`, for which the Potency was 4.85 µM (active).

For the compound `Fc1cc(-c2cccc3ncc(-c4cnn(C5CCNCC5)c4)nc23)cc(F)c1CN1CCOCC1`, the Potency is 27.3 µM (active).

For `COc1cc(N2CCC(N3CCN(C)CC3)CC2)ccc1Nc1ncnc(Nc2ccccc2S(=O)(=O)C(C)C)n1`, the Potency is 9.68 µM (active).

`C[C@]12CCC(=O)C=C1[C@@H]1C[C@@H]1[C@H]1[C@@H]3[C@@H]4C[C@@H]4[C@@]4(CCC(=O)O4)[C@@]3(C)CC[C@@H]12`: the “activity change, negative = viability loss” value is -22.8% (inactive).

For the compound `COc1cc(-c2nn(C3CCC(N4CCN(C(C)=O)CC4)CC3)c3ncnc(N)c23)ccc1NC(=O)c1cc2ccccc2n1C` (stereo not drawn), the Potency was 30.6 µM (active).

Consider `Nc1ccccc1NC(=O)c1ccc(CNc2nccc(-c3cccnc3)n2)cc1`, for which the Potency was 1.09 µM (active).

With `Cc1cc(Nc2cc(N3CCN(C)CC3)nc(Sc3ccc(NC(=O)C4CC4)cc3)n2)n[nH]1`, the Potency is 2.17 µM (active).

`CC1=C(/C=C/C(C)=C/C=C/C(C)=C/C(=O)Nc2ccc(O)cc2)C(C)(C)CCC1`: the Potency was 4.85 µM (active).

Take `Cc1nc2ccc(CN(C)c3ccc(C(=O)NC(CCC(=O)O)C(=O)O)s3)cc2c(=O)[nH]1` (stereo not drawn): the Potency is 0.137 µM (active).

In the case of `CCS(=O)(=O)c1cccc(-c2cc(C(=O)NC3CCN(C)CC3)c(C)c3[nH]c4ncc(C)cc4c23)c1`, the Potency was 1.06 µM (active).

Take `CCC(=O)N1CCN(c2ccc(-n3c(=O)ccc4cnc5ccc(-c6cnc7ccccc7c6)cc5c43)cc2C(F)(F)F)CC1`: the Potency was 0.627 µM (active).

Take `Cn1c(=O)c(F)c(Nc2ccc(I)cc2F)c2c(=O)n(CC(O)CO)cnc21` (stereo not drawn): the Potency is 2.17 µM (active).

Take `Cc1nc(N)sc1-c1ccnc(Nc2ccc(N3CCOCC3)cc2)n1`: the Potency is 4.32 µM (active).

Take `CC(C)n1c(/C=C/[C@@H](O)C[C@@H](O)CC(=O)O)c(-c2ccc(F)cc2)c2ccccc21`: the Potency is 24.3 µM (active).

As to `CNc1nc(Nc2ccc(C(=O)N3CCOCC3)cc2OC)ncc1Cl`, the “activity change, negative = viability loss” value was 3.04% (inactive).

In the case of `Cc1ccn(-c2ccc(-c3ncco3)cc2)c(=O)c1-c1ccc2nc(N)ncc2c1`, the Potency is 27.3 µM (active).

With `Cc1cnc(Nc2ccc(CN3CCOCC3)cc2)nc1Nc1cccc(S(=O)(=O)NC(C)(C)C)c1`, the Potency was 2.17 µM (active).

For `CC[C@@]1(O)C(=O)OCc2c1cc1n(c2=O)Cc2c-1nc1ccccc1c2/C=N/OC(C)(C)C`, the Potency was 0.0273 µM (active).

As to `CN[C@@H](C)C(=O)N[C@H]1CN(C(=O)CC(C)C)CC[C@H]2CC[C@@H](C(=O)NC(c3ccccc3)c3ccccc3)N2C1=O`, the “activity change, negative = viability loss” value was -1.71% (inactive).

Consider `CC(C)Oc1ccc2c(=O)c(-c3ccccc3)coc2c1`, for which the Potency was 17.2 µM (active).

With `Cc1ccc(C(=O)Nc2ccc(CN3CCN(C)CC3)c(C(F)(F)F)c2)cc1C#Cc1cnc2cccnn12`, the Potency was 6.85 µM (active).

Regarding `CCCCc1oc2ccccc2c1C(=O)c1cc(I)c(OCCN(CC)CC)c(I)c1`, the Potency was 39.8 µM (active).

On to `COc1cc(Nc2c(C#N)cnc3cc(OCCCN4CCN(C)CC4)c(OC)cc23)c(Cl)cc1Cl`, for which the Potency was 13.7 µM (active).

As to `NCCOc1cc(C(=O)Nc2cc(OCCN)c3ccccc3n2)nc(C(=O)Nc2cc(OCCN)c3ccccc3n2)c1`, the Potency is 19.3 µM (active).

For `CC(C)C[C@H](NC(=O)[C@@H](NC(=O)c1cccc(-c2ccccc2)n1)[C@@H](C)O)B(O)O`, the Potency was 0.0385 µM (active).

As to `Cc1nc(N)ncc1-c1nc(N2CCOCC2)c2sc(C(C)(C)O)cc2n1`, the Potency is 6.85 µM (active).

Take `c1cc(N[C@@H]2CCNC2)nc(-c2cnc3ccc(-c4cn[nH]c4)cn23)c1`: the Potency was 1.72 µM (active).

In the case of `CN1C(=O)C(Cc2c[nH]c3ccccc23)NC1=S` (stereo not drawn), the “activity change, negative = viability loss” value was 11% [at 19.5 µM] (inactive).

On to `NC(=O)c1cnc(-c2ccc(C3(N)CCC3)cc2)c(-c2ccccc2)c1`, for which the Potency is 27.3 µM (active).

Consider `CCC1=CC2CN(C1)Cc1c([nH]c3ccccc13)[C@@](C(=O)OC)(c1cc3c(cc1OC)N(C)[C@H]1[C@@](O)(C(=O)OC)[C@H](OC(C)=O)[C@]4(CC)C=CCN5CC[C@]31[C@@H]54)C2` (stereo partly drawn), for which the Potency is 0.053 µM (active).

Take `COc1cccc2c1C(=O)c1c(O)c3c(c(O)c1C2=O)C[C@@](O)(C(=O)CO)C[C@@H]3O[C@H]1C[C@H](N)[C@H](O)[C@H](C)O1`: the Potency was 0.432 µM (active).

`CCCCc1nc2cc(/C=C/C(=O)NO)ccc2n1CCN(CC)CC`: the Potency was 0.385 µM (active).
